The sample as a whole holds a higher share of hits than the screen did.
TTR transcr act: TTR transcription activation, primary screen | SH-SY5Y TTR promoter Gaussia luciferase, luminescence; 100% = recombinant luciferase protein wells | activation, % at 16.7 µM | hit rate 1.3% among 92,000;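 active = activation above the mean of all tested compounds plus 3 SD, cut at about 9.5% in these data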;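 note: cells exposed to compounds for one day before reading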
TTR inh HuH7: decreases TTR transcription in HuH7 cells in activator counter-screen. inhibition, % at 16.7 µM. shares compounds with TTR transcr act. HuH7 TTR promoter-Gaussia luciferase reporter, luminescence. hit rate 4% among 1,100. AID 1117279;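 active = average inhibition above the solvent-only control wells' mean plus 3 SD, cut at about 15% in these data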;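 note: inhibitors lower well luminescence so higher value means more inhibition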
TTR act confirm: confirmation of human transthyretin transcription activators. shares compounds with TTR transcr act. SHSY5Y TTR promoter Gaussia luciferase, luminescence; 100% = purified Lucia enzyme wells, no cells. activation, % at 16.7 µM. 1,100 tested, under 10 active;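 active = mean activation above a set limit taken from the earlier primary screen, cut at about 11% in these data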
A number is an active result; . = inactive.

SMILES	TTR transcr act	others
Cc1ccc[n+](CC(=O)c2ccc(NC(=O)c3ccccc3)cc2)c1	.
COc1cc2ncnc(NCc3ccccc3)c2cc1OC	.
C[C@H]1[C@H](N)CC[C@@]23CCCN2C(=O)CCC[C@@H]13	.
O=C1CN(c2nc(-c3cccnc3)nc3scc(-c4ccccc4)c23)CCN1	13	TTR inh HuH7=.;TTR act confirm=.
CC1CCc2[nH]c3ccc(C(=O)N(C)CC(=O)Nc4ccccc4Br)cc3c2C1 (stereo not drawn)	31	TTR inh HuH7=.;TTR act confirm=.
COc1ccccc1NCc1nc2ccccc2n1C	.
COC(=O)[C@]12C[C@H](CC(=O)N3CCN(C(=O)c4ccco4)CC3)C(=O)N(Cc3ccc(Cl)cc3Cl)C1=C[C@H](COCc1ccccc1)O[C@@H]2C	.
COc1ccc2cc3c(N)nn(C(=O)c4ccccc4[N+](=O)[O-])c3nc2c1	26	TTR inh HuH7=26;TTR act confirm=.
Cn1c2ccc(F)cc2c2ncn(Cc3ccco3)c(=O)c21	.
CC(C)c1cccc(O)c(=O)c1	10	TTR inh HuH7=.;TTR act confirm=.
COc1ccccc1N1CCN(C(=O)C2=CC=CN3CCS(=O)(=O)N=C23)CC1	.
CCOC(=O)CCCCCCCCC(=O)Nc1ccc(-n2[nH]c(=O)cc2C)cc1	.
COC(=O)C(CCCCNC(=O)OCc1ccccc1)NC(=O)CN (stereo not drawn)	.
CC(C)CNC(=O)OCc1cn(Cc2ccccc2C(F)(F)F)nn1	.
CCOC(=O)N1CCN(c2cc(=O)n(-c3ccccc3C)c(=O)[nH]2)CC1	.
O=C(Cc1ccc(-c2ccccc2)cc1)NCc1ccccc1	.
CCC[C@H]1[C@@H](OC(=O)NCc2ccco2)CC[C@@]23CCCN2C(=O)CCC[C@@H]13	.
COc1ccc(C(=O)NCCCc2ccccc2)cc1	.
O=C(NCCc1ccccc1)OCc1cn(Cc2cccc(F)c2F)nn1	.
CCOC(=O)c1nc(C)nc(Sc2n[nH]c(-c3ccccc3)n2)c1C	.
Cc1cc(C)n(CC(O)COc2cccc(OCC(O)Cn3nc(C)cc3C)c2)n1 (stereo not drawn)	.
CC(=O)N/C(=C\c1ccccc1)C(=O)OCC(=O)NC(=O)c1ccccc1	15	TTR inh HuH7=.;TTR act confirm=.
O=C(Cc1ccccc1)NC1CCCc2c1cnn2-c1ccc(F)cc1F (stereo not drawn)	.
CC(C)[C@H](NC(=O)OCc1ccccc1)C(=O)N[C@@H](Cc1ccccc1)C1(O)CN(C)C(C(=O)NCc2ccccn2)CO1 (stereo partly drawn)	.
CC(C)N(CC#CCC(O)(c1ccccc1)c1ccccc1)C(C)C	.
SMILES	TTR transcr act	others
CCOc1ccc(S(=O)(=O)N2CCN(C(=O)Cc3ccc(S(=O)(=O)N4CCOCC4)s3)CC2)cc1	.
CC/C(=N\NC(=O)Cc1ccc(Br)cc1)c1cccs1	42	TTR inh HuH7=.;TTR act confirm=.
CC(C)Oc1ccc(S(=O)(=O)N2CCCCCC2)c2ccccc12	.
CCCCOCCCNC(=O)C[C@H]1C[C@@]2(C(=O)OC)C(=C[C@H](C3CCCC3)O[C@@H]2C)N(Cc2cccc3ccccc23)C1=O	.
CC(=O)c1ccc(NC(=O)CCc2c(C)nn(-c3ccc(N4CCOCC4)nn3)c2C)cc1	.
COC(=O)[C@]12C[C@H](CC(=O)NCCc3ccccc3OC)C(=O)N(Cc3ccccc3)C1=C[C@H](COCc1ccccc1)O[C@@H]2C	.
CCOC(=O)N1CCN(c2cc(=O)n(-c3ccc(OC)cc3)c(=O)[nH]2)CC1	9.7	TTR inh HuH7=.;TTR act confirm=.
O=C(N/N=C/C=C/c1ccccc1)c1cc(C2CC2)[nH]n1	.
COc1ccc(/C=C(\C#N)C(=O)OCC(=O)NC(C)c2ccccc2)cc1 (stereo not drawn)	17.5	TTR inh HuH7=.;TTR act confirm=.
O=C(NC(=S)N1CCOCC1)C12CCC3CC(CC(C3)C1)C2	.
COC(=O)c1cc(OC)nc(OC)c1	16	TTR inh HuH7=.;TTR act confirm=.
CN(/N=C/c1ccc([N+](=O)[O-])o1)c1ccccc1	.
O=C(CCN1C(=O)c2ccccc2C1=O)N1CCN(c2ccccn2)CC1	.
CNc1nc(N)c([N+](=O)[O-])c(Nc2ccccc2)n1	.
CCCCNC(=O)c1cc(S(=O)(=O)N2CCCCC2)oc1C	.
COCc1nc2sc3c(c2c(=O)[nH]1)CCCC3	.
CCCC/C=C1/C(c2ccccc2)N(Cc2ccc(OC)cc2OC)C2=NC(c3ccccc3)CC(=O)N21 (stereo not drawn)	.
COC(=O)[C@]12C[C@H](CC(=O)NCc3ccccc3)C(=O)N(Cc3ccco3)C1=C[C@H](COCc1ccccc1)O[C@@H]2C	.

Assay outcomes (PubChem BioAssay)
